± gives the standard deviation of the averaged measurements. Of roughly 5,400 targets only a part is listed; those with the largest changes were picked by preference.
Compound: Nc1nc2c(ncn2[C@@H]2O[C@H](COP(=O)(O)OP(=O)(O)OP(=O)(O)O)[C@@H](O)[C@H]2O)c(=O)[nH]1 [guanosine triphosphate]
Experiment: NP40-soluble protein abundance relative to vehicle (solubility fold change) (ratio); higher = more soluble protein in presence of GTP
How it was run: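 Crude Jurkat lysate, prepared by Dounce homogenisation, was exposed to eight concentrations from 0.1 to 10 mM for 10 min at room temperature and then 3 min at 37 °C. Solubilisation used 0.8% NP40 with benzonase for 60 min at 4 °C, followed by ultracentrifugation and TMT labelling of the supernatant for LC-MS/MS. After vsn normalisation of intensities, each value is the fold change against the detergent-processed vehicle within each replicate, across three independent experiments.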

SNW1 (UniProt Q13573)
NP40-soluble protein abundance (concentration: 0.1mM): 0.96 ± 0.049
NP40-soluble protein abundance (concentration: 0.5mM): 0.94 ± 0.064
NP40-soluble protein abundance (concentration: 1mM): 0.97 ± 0.028
NP40-soluble protein abundance (concentration: 2mM): 0.94 ± 0.071
NP40-soluble protein abundance (concentration: 4mM): 0.942 ± 0.063
NP40-soluble protein abundance (concentration: 6mM): 0.959 ± 0.041
NP40-soluble protein abundance (concentration: 8mM): 1.01 ± 0.046
NP40-soluble protein abundance (concentration: 10mM): 1.03 ± 0.051

UniProt Q7Z3B4|Q7Z3B4-3
NP40-soluble protein abundance (concentration: 0.1mM): 1.02 ± 0.051
NP40-soluble protein abundance (concentration: 0.5mM): 1 ± 0.021
NP40-soluble protein abundance (concentration: 1mM): 1 ± 0.038
NP40-soluble protein abundance (concentration: 2mM): 1.01 ± 0.032
NP40-soluble protein abundance (concentration: 4mM): 1.06 ± 0.062
NP40-soluble protein abundance (concentration: 6mM): 1.07 ± 0.065
NP40-soluble protein abundance (concentration: 8mM): 1.12 ± 0.055
NP40-soluble protein abundance (concentration: 10mM): 1.18 ± 0.092

UniProt Q6NW34|Q6NW34-2
Sequence of UniProt Q6NW34 (Q6NW34 whole entry): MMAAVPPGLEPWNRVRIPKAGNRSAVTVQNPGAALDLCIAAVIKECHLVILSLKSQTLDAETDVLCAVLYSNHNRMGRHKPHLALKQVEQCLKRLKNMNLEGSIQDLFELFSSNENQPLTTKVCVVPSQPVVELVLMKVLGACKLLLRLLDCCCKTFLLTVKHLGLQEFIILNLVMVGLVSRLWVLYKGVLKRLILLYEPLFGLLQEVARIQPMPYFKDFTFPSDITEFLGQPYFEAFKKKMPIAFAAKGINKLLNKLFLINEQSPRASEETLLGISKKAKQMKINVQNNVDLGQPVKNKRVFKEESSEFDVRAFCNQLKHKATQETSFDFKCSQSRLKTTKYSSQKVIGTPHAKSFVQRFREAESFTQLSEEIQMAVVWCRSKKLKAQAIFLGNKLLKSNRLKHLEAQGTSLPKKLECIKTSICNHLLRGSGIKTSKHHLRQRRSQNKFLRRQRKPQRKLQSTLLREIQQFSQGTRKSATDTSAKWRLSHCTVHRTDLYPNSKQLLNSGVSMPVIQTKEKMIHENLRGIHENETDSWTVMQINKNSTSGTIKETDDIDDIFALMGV
NP40-soluble protein abundance (concentration: 0.1mM): 0.848 ± 0.051
NP40-soluble protein abundance (concentration: 0.5mM): 0.888 ± 0.08
NP40-soluble protein abundance (concentration: 1mM): 0.881 ± 0.074
NP40-soluble protein abundance (concentration: 2mM): 0.85 ± 0.031
NP40-soluble protein abundance (concentration: 4mM): 0.839 ± 0.071
NP40-soluble protein abundance (concentration: 6mM): 0.929 ± 0.032
NP40-soluble protein abundance (concentration: 8mM): 0.871 ± 0.059
NP40-soluble protein abundance (concentration: 10mM): 0.93 ± 0.012

FKBP3 (UniProt Q00688)
Sequence of UniProt Q00688 (Q00688 whole entry): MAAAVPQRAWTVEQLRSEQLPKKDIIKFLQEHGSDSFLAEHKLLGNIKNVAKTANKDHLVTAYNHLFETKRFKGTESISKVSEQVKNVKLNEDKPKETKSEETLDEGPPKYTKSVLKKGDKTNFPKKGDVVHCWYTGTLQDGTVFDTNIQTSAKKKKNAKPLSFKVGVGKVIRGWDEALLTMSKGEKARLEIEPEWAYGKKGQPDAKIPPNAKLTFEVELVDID
NP40-soluble protein abundance (concentration: 0.1mM): 0.911 ± 0.048
NP40-soluble protein abundance (concentration: 0.5mM): 0.906 ± 0.066
NP40-soluble protein abundance (concentration: 1mM): 0.943 ± 0.073
NP40-soluble protein abundance (concentration: 2mM): 0.906 ± 0.081
NP40-soluble protein abundance (concentration: 4mM): 0.902 ± 0.081
NP40-soluble protein abundance (concentration: 6mM): 0.905 ± 0.082
NP40-soluble protein abundance (concentration: 8mM): 0.925 ± 0.077
NP40-soluble protein abundance (concentration: 10mM): 0.943 ± 0.09

PSMD2 (UniProt Q13200)
NP40-soluble protein abundance (concentration: 0.1mM): 1.03 ± 0.077
NP40-soluble protein abundance (concentration: 0.5mM): 1.1 ± 0.11
NP40-soluble protein abundance (concentration: 1mM): 1.01 ± 0.13
NP40-soluble protein abundance (concentration: 2mM): 1.08 ± 0.19
NP40-soluble protein abundance (concentration: 4mM): 1.06 ± 0.17
NP40-soluble protein abundance (concentration: 6mM): 1.08 ± 0.2
NP40-soluble protein abundance (concentration: 8mM): 1.04 ± 0.16
NP40-soluble protein abundance (concentration: 10mM): 1 ± 0.15

UniProt Q02447-3
NP40-soluble protein abundance (concentration: 0.1mM): 0.995 ± 0.021
NP40-soluble protein abundance (concentration: 0.5mM): 1 ± 0.078
NP40-soluble protein abundance (concentration: 1mM): 1.01 ± 0.033
NP40-soluble protein abundance (concentration: 2mM): 0.984 ± 0.067
NP40-soluble protein abundance (concentration: 4mM): 0.983 ± 0.049
NP40-soluble protein abundance (concentration: 6mM): 1.01 ± 0.084
NP40-soluble protein abundance (concentration: 8mM): 1.08 ± 0.055
NP40-soluble protein abundance (concentration: 10mM): 1.05 ± 0.016

UniProt Q7Z2T5
Sequence of UniProt Q7Z2T5 (Q7Z2T5 whole entry): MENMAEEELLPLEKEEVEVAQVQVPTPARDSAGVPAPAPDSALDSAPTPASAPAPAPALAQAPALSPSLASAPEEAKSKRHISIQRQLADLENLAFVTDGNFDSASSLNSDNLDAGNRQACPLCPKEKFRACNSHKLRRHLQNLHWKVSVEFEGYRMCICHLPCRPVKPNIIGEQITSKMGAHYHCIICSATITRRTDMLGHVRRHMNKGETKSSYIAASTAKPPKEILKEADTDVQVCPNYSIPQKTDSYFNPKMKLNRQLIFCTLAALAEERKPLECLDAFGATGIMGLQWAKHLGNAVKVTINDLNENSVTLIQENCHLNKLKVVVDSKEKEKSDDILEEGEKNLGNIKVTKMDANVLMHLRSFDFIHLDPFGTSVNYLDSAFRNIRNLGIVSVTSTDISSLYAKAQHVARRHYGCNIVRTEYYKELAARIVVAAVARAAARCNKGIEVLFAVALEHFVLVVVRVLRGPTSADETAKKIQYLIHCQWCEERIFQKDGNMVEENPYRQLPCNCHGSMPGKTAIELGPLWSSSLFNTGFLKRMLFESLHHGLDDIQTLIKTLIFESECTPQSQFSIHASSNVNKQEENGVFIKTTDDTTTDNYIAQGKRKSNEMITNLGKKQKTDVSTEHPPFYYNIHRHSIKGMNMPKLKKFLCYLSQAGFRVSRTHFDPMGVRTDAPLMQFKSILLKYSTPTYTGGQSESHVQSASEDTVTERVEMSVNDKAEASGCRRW
NP40-soluble protein abundance (concentration: 0.1mM): 1.05 ± 0.05
NP40-soluble protein abundance (concentration: 0.5mM): 1.09 ± 0.014
NP40-soluble protein abundance (concentration: 1mM): 1.08 ± 0.035
NP40-soluble protein abundance (concentration: 2mM): 1.21 ± 0.059
NP40-soluble protein abundance (concentration: 4mM): 1.32 ± 0.072
NP40-soluble protein abundance (concentration: 6mM): 1.42 ± 0.08
NP40-soluble protein abundance (concentration: 8mM): 1.44 ± 0.059
NP40-soluble protein abundance (concentration: 10mM): 1.57 ± 0.024

UniProt Q8N3X1|Q8N3X1-2
NP40-soluble protein abundance (concentration: 0.1mM): 1.05 ± 0.043
NP40-soluble protein abundance (concentration: 0.5mM): 1.01 ± 0.076
NP40-soluble protein abundance (concentration: 1mM): 1.09 ± 0.022
NP40-soluble protein abundance (concentration: 2mM): 1.27 ± 0.017
NP40-soluble protein abundance (concentration: 4mM): 1.39 ± 0.024
NP40-soluble protein abundance (concentration: 6mM): 1.64 ± 0.031
NP40-soluble protein abundance (concentration: 8mM): 1.77 ± 0.15
NP40-soluble protein abundance (concentration: 10mM): 2.04 ± 0.24

LARP1 (UniProt Q6PKG0)
NP40-soluble protein abundance (concentration: 0.1mM): 1.02 ± 0.039
NP40-soluble protein abundance (concentration: 0.5mM): 1.11 ± 0.06
NP40-soluble protein abundance (concentration: 1mM): 1.32 ± 0.1
NP40-soluble protein abundance (concentration: 2mM): 1.46 ± 0.11
NP40-soluble protein abundance (concentration: 4mM): 1.66 ± 0.16
NP40-soluble protein abundance (concentration: 6mM): 1.78 ± 0.17
NP40-soluble protein abundance (concentration: 8mM): 1.88 ± 0.22
NP40-soluble protein abundance (concentration: 10mM): 1.99 ± 0.22

MTM1 (UniProt Q13496)
Sequence of UniProt Q13496 (Q13496 whole entry): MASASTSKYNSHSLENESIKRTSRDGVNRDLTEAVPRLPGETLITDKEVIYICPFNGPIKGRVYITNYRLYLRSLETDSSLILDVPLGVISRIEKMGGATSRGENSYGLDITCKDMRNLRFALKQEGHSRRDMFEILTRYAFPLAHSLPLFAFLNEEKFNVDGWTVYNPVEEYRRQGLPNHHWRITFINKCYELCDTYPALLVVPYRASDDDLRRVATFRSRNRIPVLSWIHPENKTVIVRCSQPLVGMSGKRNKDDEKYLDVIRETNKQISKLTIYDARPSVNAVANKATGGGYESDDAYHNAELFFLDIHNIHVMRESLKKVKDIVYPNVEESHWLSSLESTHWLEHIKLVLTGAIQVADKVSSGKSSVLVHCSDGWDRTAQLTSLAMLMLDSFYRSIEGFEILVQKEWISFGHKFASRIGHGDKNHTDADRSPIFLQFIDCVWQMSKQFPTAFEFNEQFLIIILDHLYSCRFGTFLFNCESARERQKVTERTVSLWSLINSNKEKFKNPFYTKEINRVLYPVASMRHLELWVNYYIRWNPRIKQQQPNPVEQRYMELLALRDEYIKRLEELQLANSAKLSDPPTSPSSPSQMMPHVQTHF
NP40-soluble protein abundance (concentration: 0.1mM): 1.01 ± 0.078
NP40-soluble protein abundance (concentration: 0.5mM): 1.08 ± 0.088
NP40-soluble protein abundance (concentration: 1mM): 0.961 ± 0.043
NP40-soluble protein abundance (concentration: 2mM): 0.99 ± 0.076
NP40-soluble protein abundance (concentration: 4mM): 0.933 ± 0.093
NP40-soluble protein abundance (concentration: 6mM): 0.962 ± 0.093
NP40-soluble protein abundance (concentration: 8mM): 0.93 ± 0.057
NP40-soluble protein abundance (concentration: 10mM): 0.891 ± 0.087

UniProt Q13428|Q13428-3|Q13428-4|Q13428-7
NP40-soluble protein abundance (concentration: 0.1mM): 0.975 ± 0.096
NP40-soluble protein abundance (concentration: 0.5mM): 1.01 ± 0.085
NP40-soluble protein abundance (concentration: 1mM): 1.09 ± 0.12
NP40-soluble protein abundance (concentration: 2mM): 1.09 ± 0.15
NP40-soluble protein abundance (concentration: 4mM): 1.11 ± 0.16
NP40-soluble protein abundance (concentration: 6mM): 1.13 ± 0.14
NP40-soluble protein abundance (concentration: 8mM): 1.17 ± 0.17
NP40-soluble protein abundance (concentration: 10mM): 1.23 ± 0.23

ASCC3 (UniProt Q8N3C0)
NP40-soluble protein abundance (concentration: 0.1mM): 1 ± 0.066
NP40-soluble protein abundance (concentration: 0.5mM): 1.09 ± 0.026
NP40-soluble protein abundance (concentration: 1mM): 1.06 ± 0.032
NP40-soluble protein abundance (concentration: 2mM): 1.16 ± 0.091
NP40-soluble protein abundance (concentration: 4mM): 1.32 ± 0.17
NP40-soluble protein abundance (concentration: 6mM): 1.38 ± 0.22
NP40-soluble protein abundance (concentration: 8mM): 1.53 ± 0.26
NP40-soluble protein abundance (concentration: 10mM): 1.73 ± 0.27

UniProt Q86W42|Q86W42-2
Sequence of UniProt Q86W42 (Q86W42 whole entry): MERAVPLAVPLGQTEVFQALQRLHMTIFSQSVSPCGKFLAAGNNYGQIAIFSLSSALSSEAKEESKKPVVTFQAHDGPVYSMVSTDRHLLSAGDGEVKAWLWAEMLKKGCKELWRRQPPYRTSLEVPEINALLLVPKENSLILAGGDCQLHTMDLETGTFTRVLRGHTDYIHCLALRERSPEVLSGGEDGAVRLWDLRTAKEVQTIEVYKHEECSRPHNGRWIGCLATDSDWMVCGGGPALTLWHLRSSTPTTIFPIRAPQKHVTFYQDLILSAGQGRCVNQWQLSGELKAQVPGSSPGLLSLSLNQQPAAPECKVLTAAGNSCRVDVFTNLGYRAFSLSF
NP40-soluble protein abundance (concentration: 0.1mM): 1.21 ± 0.14
NP40-soluble protein abundance (concentration: 0.5mM): 1.35 ± 0.28
NP40-soluble protein abundance (concentration: 1mM): 1.46 ± 0.27
NP40-soluble protein abundance (concentration: 2mM): 1.87 ± 0.52
NP40-soluble protein abundance (concentration: 4mM): 2.27 ± 0.61
NP40-soluble protein abundance (concentration: 6mM): 2.29 ± 0.68
NP40-soluble protein abundance (concentration: 8mM): 2.26 ± 0.54
NP40-soluble protein abundance (concentration: 10mM): 2.31 ± 0.65

NOTCH2 (UniProt Q04721)
Sequence of UniProt Q04721 (Q04721 whole entry): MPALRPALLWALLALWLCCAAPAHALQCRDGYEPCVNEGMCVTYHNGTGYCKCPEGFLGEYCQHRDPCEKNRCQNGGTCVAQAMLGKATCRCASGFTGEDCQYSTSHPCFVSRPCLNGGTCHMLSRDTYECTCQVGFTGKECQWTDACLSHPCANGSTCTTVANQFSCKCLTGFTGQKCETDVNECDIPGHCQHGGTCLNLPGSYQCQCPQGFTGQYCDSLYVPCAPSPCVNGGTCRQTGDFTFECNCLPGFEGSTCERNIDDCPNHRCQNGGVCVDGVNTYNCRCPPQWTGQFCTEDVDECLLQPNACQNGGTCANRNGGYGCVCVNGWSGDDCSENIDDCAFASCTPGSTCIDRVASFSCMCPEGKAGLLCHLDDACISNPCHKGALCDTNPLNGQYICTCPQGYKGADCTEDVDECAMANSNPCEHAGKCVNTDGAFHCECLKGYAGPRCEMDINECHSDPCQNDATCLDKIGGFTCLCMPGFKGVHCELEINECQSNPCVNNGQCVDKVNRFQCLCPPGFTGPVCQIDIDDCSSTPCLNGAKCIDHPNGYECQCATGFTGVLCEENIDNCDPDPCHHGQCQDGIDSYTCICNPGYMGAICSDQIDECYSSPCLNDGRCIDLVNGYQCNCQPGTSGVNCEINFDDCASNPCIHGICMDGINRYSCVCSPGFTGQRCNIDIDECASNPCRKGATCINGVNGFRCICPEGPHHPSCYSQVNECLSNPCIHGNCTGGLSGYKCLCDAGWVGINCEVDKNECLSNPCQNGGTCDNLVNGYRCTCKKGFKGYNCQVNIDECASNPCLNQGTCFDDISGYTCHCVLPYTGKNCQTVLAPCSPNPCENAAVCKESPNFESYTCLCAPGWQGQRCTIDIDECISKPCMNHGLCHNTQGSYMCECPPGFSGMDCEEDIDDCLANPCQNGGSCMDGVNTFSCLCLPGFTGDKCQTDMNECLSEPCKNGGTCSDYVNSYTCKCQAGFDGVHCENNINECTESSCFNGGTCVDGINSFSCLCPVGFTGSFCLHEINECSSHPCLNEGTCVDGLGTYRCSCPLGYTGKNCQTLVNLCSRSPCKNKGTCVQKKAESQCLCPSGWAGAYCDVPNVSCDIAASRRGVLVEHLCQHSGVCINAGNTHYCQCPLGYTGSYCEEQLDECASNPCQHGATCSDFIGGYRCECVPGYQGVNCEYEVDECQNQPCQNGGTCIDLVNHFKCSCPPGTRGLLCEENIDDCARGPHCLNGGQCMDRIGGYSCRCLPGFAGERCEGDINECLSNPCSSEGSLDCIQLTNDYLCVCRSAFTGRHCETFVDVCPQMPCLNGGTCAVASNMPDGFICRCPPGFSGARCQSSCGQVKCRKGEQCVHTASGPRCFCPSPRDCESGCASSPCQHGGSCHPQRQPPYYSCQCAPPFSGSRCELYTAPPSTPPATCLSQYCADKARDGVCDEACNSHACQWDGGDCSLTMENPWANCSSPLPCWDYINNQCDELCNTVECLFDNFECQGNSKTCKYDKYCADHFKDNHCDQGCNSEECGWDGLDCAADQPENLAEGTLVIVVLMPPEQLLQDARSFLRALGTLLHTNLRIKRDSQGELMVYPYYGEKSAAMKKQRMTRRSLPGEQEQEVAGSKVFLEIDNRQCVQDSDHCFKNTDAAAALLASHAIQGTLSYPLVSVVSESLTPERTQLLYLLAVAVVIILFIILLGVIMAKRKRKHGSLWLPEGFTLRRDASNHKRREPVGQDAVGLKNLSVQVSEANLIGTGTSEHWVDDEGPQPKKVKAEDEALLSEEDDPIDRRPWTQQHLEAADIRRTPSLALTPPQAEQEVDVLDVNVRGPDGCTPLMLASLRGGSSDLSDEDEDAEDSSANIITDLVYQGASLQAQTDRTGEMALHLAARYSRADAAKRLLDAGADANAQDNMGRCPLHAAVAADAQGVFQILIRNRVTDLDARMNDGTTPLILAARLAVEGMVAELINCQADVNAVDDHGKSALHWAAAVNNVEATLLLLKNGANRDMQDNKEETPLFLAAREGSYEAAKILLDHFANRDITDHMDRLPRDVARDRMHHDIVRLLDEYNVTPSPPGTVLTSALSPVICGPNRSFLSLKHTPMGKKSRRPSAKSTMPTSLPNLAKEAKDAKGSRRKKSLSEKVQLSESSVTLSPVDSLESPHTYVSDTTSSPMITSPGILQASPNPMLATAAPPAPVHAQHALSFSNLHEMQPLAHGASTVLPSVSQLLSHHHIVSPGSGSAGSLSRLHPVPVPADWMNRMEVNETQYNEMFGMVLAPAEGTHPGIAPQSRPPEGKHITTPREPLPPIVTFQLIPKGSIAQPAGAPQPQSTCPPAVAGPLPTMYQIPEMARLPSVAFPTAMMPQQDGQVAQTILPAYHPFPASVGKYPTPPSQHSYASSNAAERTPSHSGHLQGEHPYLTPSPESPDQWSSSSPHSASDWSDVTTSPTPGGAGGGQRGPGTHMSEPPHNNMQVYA
NP40-soluble protein abundance (concentration: 0.1mM): 0.991 ± 0.023
NP40-soluble protein abundance (concentration: 0.5mM): 1.03 ± 0.042
NP40-soluble protein abundance (concentration: 1mM): 1.086 ± 0.0064
NP40-soluble protein abundance (concentration: 2mM): 1.12 ± 0.069
NP40-soluble protein abundance (concentration: 4mM): 0.967 ± 0.22
NP40-soluble protein abundance (concentration: 6mM): 1.08 ± 0.23
NP40-soluble protein abundance (concentration: 8mM): 1.08 ± 0.028
NP40-soluble protein abundance (concentration: 10mM): 1.06 ± 0.08

UniProt Q8WUQ7|Q8WUQ7-2
NP40-soluble protein abundance (concentration: 0.1mM): 0.975 ± 0.11
NP40-soluble protein abundance (concentration: 0.5mM): 1.02 ± 0.12
NP40-soluble protein abundance (concentration: 1mM): 0.967 ± 0.13
NP40-soluble protein abundance (concentration: 2mM): 1.02 ± 0.14
NP40-soluble protein abundance (concentration: 4mM): 1.09 ± 0.13
NP40-soluble protein abundance (concentration: 6mM): 1.12 ± 0.095
NP40-soluble protein abundance (concentration: 8mM): 1.12 ± 0.03
NP40-soluble protein abundance (concentration: 10mM): 1.19 ± 0.11
